Activity calls are given as the source filed them.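 The calls were made as follows, unless noted: active = fluorescence slope after compound addition differing from the mean of all screened samples at 99.7% confidence, in either direction; inactive = the rest.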
Columns and labels:
[1] = inhibitors of TNFa-induced NFkB p65 translocation, primary screen, imaging, HUVEC, MLSMR starter and 10KST1 sets (AID 438;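 active = inhibition above 20% together with a positive visual image hit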;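 also: compound added about 3h40 before a 20 min TNFalpha stimulation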;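 as to inhibition: signal is the nuclear over cytoplasmic p65 intensity ratio per well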); details: HUVEC TNFa-induced p65 nuclear translocation; cell count: measured here: nuclei count (cytotoxicity indicator), at 2.08 µM; inhibition: at 2 µM, stronger effect = higher value, 0% TNFa-plus-vehicle, 100% no-TNFa wells
[2] = inhibitors of mutant huntingtin aggregation, primary screen, imaging, exon1htt(103Q)mCFP cells, high-content imaging (AID 483;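 active = visual image review flags a hit and inhibition of aggregation exceeds 20%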;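 also: compound exposure lasted 3 days before fixation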;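 as to nuclei count: percent of the per-plate median nuclei count of sample wells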); details: exon1htt(103Q)mCFP cell line, aggregate imaging, at 2 µM; inhibition of aggregation: stronger effect = higher value; nuclei count: measured here: cell count, toxicity
[3] = inhibitors of E-selectin induction by TNFa, primary screen, imaging, HUVEC, immunofluorescence, MLSMR starter and 10KST1 sets (AID 487;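 active = visually confirmed hit in the image check and inhibition above 20%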;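 as to inhibition: signal is fraction of cell area covered by stained E-selectin grains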;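 as to nuclei count: 100% = median nuclei count of all wells on the same plate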); details: HUVEC TNFalpha-induced E-selectin immunofluorescence imaging, at 2 µM; inhibition: stronger effect = higher value; nuclei count: measured here: cell number, toxicity
[4] = DUSP6 inhibitors restoring Erk phosphorylation by chemical complementation, primary imaging in DUSP6-transfected HeLa (AID 609;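 active = compounds giving at least 50% inhibition in the cell-based MKP-3 phosphatase rescue imaging test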;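 as to inhibition: phospho-Erk level distribution per well compared with pooled transfected vehicle control wells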); details: HeLa MKP-3 transfected, phospho-Erk imaging KS statistic, at 10 µM, cells stimulated with TPA for 15 min
[5] = biological target: Dual specificity protein phosphatase 6 (Homo sapiens) (UniProt Q16828); assay: as above; details: HeLa MKP-3 transfected, phospho-Erk imaging KS statistic; at 10 µM; stronger effect = higher value; cells stimulated with TPA for 15 min
Sequence of Dual specificity protein phosphatase 6 (Homo sapiens) (Q16828 whole entry, looked up): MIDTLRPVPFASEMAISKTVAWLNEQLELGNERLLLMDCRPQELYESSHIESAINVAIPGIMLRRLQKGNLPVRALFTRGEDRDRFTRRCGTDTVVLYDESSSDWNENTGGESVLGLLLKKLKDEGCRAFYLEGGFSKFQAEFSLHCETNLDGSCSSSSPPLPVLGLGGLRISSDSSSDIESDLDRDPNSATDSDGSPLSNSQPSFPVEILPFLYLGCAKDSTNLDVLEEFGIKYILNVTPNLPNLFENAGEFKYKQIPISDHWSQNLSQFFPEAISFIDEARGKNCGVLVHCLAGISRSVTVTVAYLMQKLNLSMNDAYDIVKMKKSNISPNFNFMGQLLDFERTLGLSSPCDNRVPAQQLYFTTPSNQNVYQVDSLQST

[6] = biological target: Voltage-gated potassium channel subunit beta-2 (Rattus norvegicus) (UniProt P62483); assay: KvBeta enzyme negative modulators, primary screen, biochemical, NADPH fluorescence (AID 622;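 active = fluorescence slope higher than the sample average by over 3 SD, cut at about -0.22 in these data, passing the limit was not always enough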;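 also: slope of raw intensity against log time taken from 70 to 1610 s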); details: recombinant KvBeta, 4-cyanobenzaldehyde reduction, at 10 µM, stronger effect = higher value
Sequence of Voltage-gated potassium channel subunit beta-2 (Rattus norvegicus) (P62483 whole entry, looked up): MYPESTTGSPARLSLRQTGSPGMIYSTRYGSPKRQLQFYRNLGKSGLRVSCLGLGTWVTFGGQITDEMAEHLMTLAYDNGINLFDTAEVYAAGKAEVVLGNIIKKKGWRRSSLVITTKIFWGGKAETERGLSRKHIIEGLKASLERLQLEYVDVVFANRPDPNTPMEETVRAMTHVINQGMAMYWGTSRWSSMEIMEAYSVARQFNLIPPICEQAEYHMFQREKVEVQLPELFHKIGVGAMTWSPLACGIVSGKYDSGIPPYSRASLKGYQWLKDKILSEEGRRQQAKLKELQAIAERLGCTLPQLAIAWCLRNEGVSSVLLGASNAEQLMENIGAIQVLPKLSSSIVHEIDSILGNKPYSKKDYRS

[7] = biological target: Voltage-gated potassium channel subunit beta-2 (Rattus norvegicus) (UniProt P62483); assay: KvBeta positive modulators, primary screen, biochemical, NADPH fluorescence (AID 623;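 active = NADPH fluorescence slope more negative than the mean of all samples by about 3 SD, 99.7% confidence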;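 also: fluorescence intensity change per second fitted from 20 to 320 s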); details: Recombinant KvBeta, NADPH fluorescence decrease slope, 10 min; at 10 µM; stronger effect = lower value
[8] = biological target: Alpha-2C adrenergic receptor (Homo sapiens) (UniProt P18825); assay: modulators of alpha2C/GIRK thallium flux, primary screen, cell-based, HEK293 alpha2C/GIRK1/2 (AID 624); details: thallium flux BTC fluorescence, at 10 µM, actives lie on both sides;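 also: slope of fluorescence ratio to pre-addition baseline per second over 15 to 24 s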
Sequence of Alpha-2C adrenergic receptor (Homo sapiens) (P18825 whole entry, looked up): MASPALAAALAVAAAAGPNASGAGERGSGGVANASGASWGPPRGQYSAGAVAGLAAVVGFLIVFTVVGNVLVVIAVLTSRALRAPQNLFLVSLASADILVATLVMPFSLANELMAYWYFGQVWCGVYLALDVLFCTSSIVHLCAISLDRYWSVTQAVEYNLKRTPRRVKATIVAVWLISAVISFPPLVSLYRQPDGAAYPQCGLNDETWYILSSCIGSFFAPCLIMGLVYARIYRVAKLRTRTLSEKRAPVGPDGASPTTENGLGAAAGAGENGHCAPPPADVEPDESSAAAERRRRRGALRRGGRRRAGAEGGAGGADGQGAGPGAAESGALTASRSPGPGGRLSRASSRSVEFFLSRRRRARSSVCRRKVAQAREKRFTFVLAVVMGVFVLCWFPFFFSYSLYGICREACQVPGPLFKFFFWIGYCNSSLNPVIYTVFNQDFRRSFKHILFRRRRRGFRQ

[9] = inhibitors of larval lipid processing in zebrafish, primary screen, whole organism, PED6 fluorescence, gall bladder and intestine (AID 686;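 active = a full or partial loss of lipid-probe fluorescence in the fish gall bladder, intestine or both, judged by eye; inactive = no fluorescence loss, or compound toxic to the fish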;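 also: larvae 5 to 7 days old with five fish per well; signal comes from phospholipase A2 cleavage of quenched PED6 carried via bile; overnight exposure to compound and PED6 before scoring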); details: Zebrafish larvae PED6 lipid processing, fluorescence scoring; screened at 20 µM (by protocol)
[10] = inhibitors of Chlamydomonas gravitaxis, primary screen, whole organism, Chlamydomonas reinhardtii, WT vs cilia-less mutant, absorbance, 96-well (AID 463189;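 active = inhibition at or above 50% relative to wild type and mutant plate controls; inactive = inhibition below 50%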;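 also: 0% = wild type cc124 cells in DMSO and 100% = ciliumless bld1 mutant cells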); details: OD600 absorbance, 2 days, at 10 µM, stronger effect = higher value
[11] = inhibitors of Sendai virus-induced IRF3 signaling, primary screen, TLR/RLR signaling modifier project, cell-based, Sendai virus stimulus, luciferase, 10K MLSCN set (AID 602276;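 active = inhibition at or above 50% at 10 µM; inactive = inhibition below 50%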;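 also: firefly luciferase from ISG56 promoter only with Renilla not read in this screen; 0% = Sendai virus plus DMSO and 100% = medium plus DMSO without virus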); details: HEK293 RL24 IRF3 luciferase reporter, at 10 µM, stronger effect = higher value
[12] = inhibitors of poly I:C-induced TLR3 signaling, primary screen, cell-based, poly I:C stimulus, luciferase, 10K MLSCN set (AID 602277;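 active = inhibition of the reporter signal at or above 50%; inactive = inhibition below 50%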); details: HEK293-TLR3 RL24 IRF3 luciferase reporter, at 10 µM, stronger effect = higher value
[13] = measured here: cell density z-score
[14] = measured here: nuclear c-Myc green intensity z-score
[15] = measured here: nuclear pErk red intensity z-score, stronger effect = higher value

| Compound | cell count [1] | inhibition [1] | inhibition of aggregation [2] | nuclei count [2] [%] | inhibition [3] | nuclei count [3] [%] | z-score [4, 13] | z-score [4, 14] | z-score [4, 15] | inhibition [5] | fluorescence slope [6] | NADPH fluorescence slope [7] | slope [8] | outcome [9] | inhibition [10] | inhibition [11] | inhibition [12] |
| --- | --- | --- | --- | --- | --- | --- | --- | --- | --- | --- | --- | --- | --- | --- | --- | --- | --- |
| N#Cc1nc(-c2cccs2)oc1NCCc1ccccc1 | 421 | -5.5% (inactive) | 2.8% (inactive) | 101 | -33.7% (inactive) | 109 | -0.62 | -0.621 | -1.02 | -6.48% (inactive) | -0.332 (inactive) | 1.7e-05 (inactive) | 0.00708 (inactive) | inactive | 11.6% (inactive) | -37.1% (inactive) | -77.6% (inactive) |
| CCCOc1ccc(N2C(=O)C3ON(c4ccccc4)C(c4ccc(O)c(OC)c4)C3C2=O)cc1 (stereo not given) | 413 | -5.2% (inactive) | 2.2% (inactive) | 110 | -53.3% (inactive) | 124 | 0.885 | -0.229 | -0.338 | 7.42% (inactive) | -0.41 (inactive) | -0.0001 (inactive) | 0.00809 (inactive) | inactive | -8.77% (inactive) | 16.5% (inactive) | 16.8% (inactive) |
| COc1ccc(Nc2nc(Nc3ccc(OC)cc3)nc(-n3[nH]c(=O)c(C)c3C)n2)cc1 | 656 | -10.8% (inactive) | 0.5% (inactive) | 124 | -17.7% (inactive) | 122 | -0.0693 | 1.31 | 0.0692 | 13.9% (inactive) | -0.474 (inactive) | -5.6e-05 (inactive) | 0.00543 (inactive) | inactive | 2.29% (inactive) | 22.1% (inactive) | 8.22% (inactive) |
| CC1(C)Cc2c(c(N3CCOCC3)nc3sc(C#N)c(N)c23)CS1 | 626 | -0.4% (inactive) | -6.4% (inactive) | 114 | -68.9% (inactive) | 120 | -0.238 | -0.405 | 0.382 | 5.42% (inactive) | -0.0293 (active) | -1.7e-06 (inactive) | 0.00535 (inactive) | inactive | 21.2% (inactive) | -2.57% (inactive) | 16.1% (inactive) |
| C1CCC(C(CC2CCCCN2)C2CCCCC2)CC1 (stereo not given) | 585 | 4.5% (inactive) | -15.7% (inactive) | 101 | 0.5% (inactive) | 138 | 0.673 | 1.64 | 0.659 | 8% (inactive) | -0.498 (inactive) | -1.1e-05 (inactive) | 0.0027 (inactive) | inactive | 162% (active) | 33.8% (inactive) | 36.5% (inactive) |
| CC1=C(c2ccc(Cl)cc2)[N+](=O)C(C)(C)N1[O-] | 523 | -5.6% (inactive) | 8.9% (inactive) | 94.8 | -69.5% (inactive) | 124 | 0.834 | -1.84 | 0.735 | 6.04% (inactive) | -0.408 (inactive) | -7.3e-06 (inactive) | 0.00633 (inactive) | inactive | 21.6% (inactive) | -0.683% (inactive) | 15.7% (inactive) |
| O=C(O)CN(c1ccccc1)C1SC(=O)NC1=O (stereo not given) | 606 | -0.1% (inactive) | 5.9% (inactive) | 107 | -50.9% (inactive) | 140 | -0.0323 | -0.911 | 0.397 | 16.1% (inactive) | -0.506 (inactive) | -3.4e-05 (inactive) | 0.00506 (inactive) | inactive | 31.8% (inactive) | 11.9% (inactive) | 13.7% (inactive) |
| CCOC(=O)c1ccc(-n2c(=O)[nH]c3ccccc3c2=O)cc1 | 443 | -3.4% (inactive) | 7.1% (inactive) | 80 | -140% (inactive) | 136 | -0.719 | -0.246 | 0.316 | 11.4% (inactive) | -0.415 (inactive) | -5.7e-05 (inactive) | 0.00476 (inactive) | inactive | 9.26% (inactive) | -16.9% (inactive) | -29.3% (inactive) |
| COc1cc(N2C(=O)CSC23C(=O)Nc2ccccc23)cc(OC)c1OC (stereo not given) | 512 | -13.1% (inactive) | -13.9% (inactive) | 99.6 | -26.2% (inactive) | 105 | -0.126 | -0.03 | 0.793 | 1.6e-07% (inactive) | -0.342 (inactive) | 6.8e-06 (inactive) | 0.00524 (inactive) | inactive | 24.8% (inactive) | 2.33% (inactive) | 10.8% (inactive) |
| Cc1ccc(-n2nc3cc(Cl)c(NC(=O)c4ccco4)cc3n2)cc1 | 566 | -2.6% (inactive) | -7.2% (inactive) | 112 | -52% (inactive) | 137 | -0.552 | 1.17 | -0.609 | -0.674% (inactive) | -0.459 (inactive) | -5.2e-05 (inactive) | 0.00706 (inactive) | inactive | 6.11% (inactive) | -16.5% (inactive) | -49.9% (inactive) |

— PubChem BioAssay
